From PubChem
SMARCA2 act: SMARCA2 (BRM) function activators, primary screen, cell-based, luminescence, high throughput. hit rate 1% among 370,000. activation, % at 9.1 µM. MG213 cells, MMTV-luciferase reporter, dexamethasone, overnight; in the data active means activation above about 7.8%;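 further: 0% = vehicle wells and 100% = reference activator wells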
DAX1 inh-1: DAX1 (NR0B1) inhibitors, primary screen, cell-based, HEK293, Gal4-DAX1, luciferase luminescence | Nuclear receptor subfamily 0 group B member 1 (Homo sapiens), P51843 | HEK293 Gal4-DAX1 luciferase reporter | inhibition, % at 6.75 µM | hit rate 0.99% among 340,000 | AID 504766, 2011;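 active means inhibition above the mean over all tested compounds plus 3 SD, cut at about 4.2% in these data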;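 further: 0% = DAX1-transfected cells with DMSO and 100% = empty-vector control cells with DMSO; inhibition shows as a rise in luminescence from relieved DAX1 repression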
Target sequence (P51843 207-470 limits assumed): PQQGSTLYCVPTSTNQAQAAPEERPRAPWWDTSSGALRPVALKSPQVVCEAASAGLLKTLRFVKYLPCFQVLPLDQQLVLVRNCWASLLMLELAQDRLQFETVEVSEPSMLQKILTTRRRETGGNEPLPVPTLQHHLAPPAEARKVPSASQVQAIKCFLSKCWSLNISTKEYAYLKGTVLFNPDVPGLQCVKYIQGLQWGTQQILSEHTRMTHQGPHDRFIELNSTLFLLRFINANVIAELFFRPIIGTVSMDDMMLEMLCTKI
ssDAF12 agonist: S. stercoralis DAF-12 nuclear receptor activators, primary screen, cell-based, luminescence, HEK293, GRIP1 co-expression, lit1-tk-luc; HEK293 ssDAF-12/GRIP1 lit1-tk-luc reporter; % of 3 µM dafachronic acid response; Nuclear hormone receptor DAF-12 (Strongyloides stercoralis); activation, % at 6.8 µM; hit rate 1% among 370,000;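 active means activation above the mean over all tested compounds plus 3 SD, cut at about 0.9% in these data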;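 further: 0% = DMSO-only wells and 100% = 3 µM delta7-dafachronic acid wells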
hcDAF12 agonist: H. contortus DAF-12 nuclear receptor activators, primary screen, cell-based, luminescence, HEK293, lit1-tk-luc reporter; HEK293 hcDAF-12 lit1-tk-luc reporter; 0% DMSO, 100% Δ7-dafachronic acid; activation, % at 6.8 µM; hit rate 1.4% among 370,000;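 active means activation above the mean of all tested compounds plus 3 SD, cut at about 5.5% in these data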;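 further: 100% = response to 3 µM Δ7-dafachronic acid high control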
DAX1 inh-2: DAX1 (NR0B1) inhibitors on StAR promoter, primary screen, cell-based, luminescence, SF-1 (NR5A1), full-length DAX-1; inhibition, % at 6.8 µM; HEK293T StAR-luciferase reporter, SF-1/DAX-1 repression relief; AID 652010, 2013; hit rate 1.1% among 370,000;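 active means inhibition above the mean over all tested compounds plus 3 SD, cut at about 3.6% in these data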;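 further: 0% = DAX-1 cells with DMSO and 100% = cells lacking DAX-1 with DMSO; higher inhibition means more luminescence from relief of DAX-1 repression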
hgDAF-12 ag: H. glycines DAF-12 receptor agonists, primary screen, cell-based, luminescence, HEK293, GAL4 fusion, UAS-luciferase. HEK293 GAL4-hgDAF12 UAS-luciferase reporter, agonist luminescence; normalized to butyrate control. hit rate 1.8% among 370,000. activation, % at 6.8 µM. Nuclear hormone receptor DAF-12 (Heterodera glycines), GAL4 fusion;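 active means activation above a cutoff set at the mean of all screened compounds plus 3 SD, cut at about 10% in these data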;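 further: 0% = DMSO wells and 100% = sodium butyrate wells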
* hit, by the source's call; x = no result shown. Sampled rows, rich in hits. Any-hit rate of the full collection: about 4.8%.

SMILES	SMARCA2 act	DAX1 inh-1	ssDAF12 agonist	hcDAF12 agonist	DAX1 inh-2	hgDAF-12 ag
Cc1ccc(NC(=O)c2csc(-c3ccccc3)c2C)cc1	-2.5	0.1	-0.8	2.9	4.3*	6.1
Cc1ccc(C(=O)N/C(N)=N/c2nc3ccccc3o2)cc1	1.8	-0.3	-0.8	-0.9	0.2	2.9
Cc1cc(C)cc(OCC(=O)OCC(=O)NC2CCCCCCC2)c1	-1.1	1.9	-1.0	0.3	4.3*	1.7
Cc1nc2ccc(NC(=O)c3ccc(Cl)s3)cc2s1	4.6	4.9*	-0.4	-0.3	4.1*	8.7
Cc1ccccc1NC(=S)NNC(=O)c1ccoc1C	1.6	1.4	-0.5	1.6	0.7	6.1
CC(=O)c1ccc(NC(=O)c2cc(C)nc3ccccc23)cc1	3.4	4.4*	-0.9	0.0	0.5	8.9
COc1ccc([C@H]2C[C@@H](n3cc(C4CC4)nn3)[C@H](O)CN2CC2CCCCC2)cc1	-0.5	0.4	0.3	-0.5	-0.7	0.5
O=C(CCNC(=O)C1CCN(S(=O)(=O)c2ccccc2)CC1)NCc1cccnc1	-2.1	1.9	-0.2	-1.9	0.0	9.5
Cc1cccc(C)c1-c1ccc(CN2C(CC(C)C)C(=O)N(Cc3cn(CC4CCCCC4)nn3)CCS2(=O)=O)cc1 (stereo not drawn)	-3.2	-0.6	-1.1	0.1	2.2	-4.5
Cc1ccc(C(=O)Nc2ncccc2S(=O)(=O)c2ccccc2)cc1	2.2	1.0	-0.6	0.4	-0.8	2.4
COc1cc(CNc2ccc3[nH]c(=O)[nH]c3c2)ccc1OCc1ccc(C)cc1	0.5	-1.9	0.8	4.2	1.9	11.5*
O=C(Nc1ccccc1)OCCCCOC(=O)Nc1ccccc1	-1.6	-1.4	-1.3	-1.2	-0.8	5.0
COc1cc2c(cc1CNC[C@H]1O[C@@H](n3ccc(N)nc3=O)[C@H](O)[C@@H]1O)OCO2	-5.7	2.7	-0.1	-1.1	-0.3	-1.1
COc1cc(Nc2cc(C)nc3ncnn23)cc(OC)c1OC	-2.2	5.5*	-0.5	0.8	-0.2	0.1
CCN(CC)c1ccc(NC(=O)Nc2ccccc2)cc1	6.1	1.1	0.3	5.2	2.2	12.5*
COc1ccc(S(=O)(=O)N(C)C[C@H]2OCc3cn(nn3)CCCC(=O)N([C@H](C)CO)C[C@@H]2C)cc1	7.7	1.6	-1.3	0.2	0.2	-0.6
COC(=O)c1ccc(NC(=O)Nc2ccc(F)cc2F)cc1	0.1	-0.1	-1.5	-1.0	0.0	13.2*
O=C(CN(Cc1ccc(F)cc1)C(=O)CCC(=O)Nc1nccs1)NCc1ccc(F)cc1	-1.3	4.6*	-1.5	-3.0	-0.5	-2.4
CC1CCN(c2ccc(NC(=S)NC(=O)c3ccco3)cc2)CC1	3.3	1.6	-0.9	-0.6	-0.5	5.0
CN(CCCNC(=O)c1cc2c(Cl)nc3ccccc3c2s1)Cc1ccccc1	6.6	0.5	-1.0	-1.0	0.6	-2.2
COc1ccc(NC(=O)Nc2ncccc2C)cc1	1.0	0.8	0.1	0.4	0.1	8.6
C(/CCc1ccccc1)=N\Nc1nc2ccccc2[nH]1	7.4	1.5	0.6	5.0	0.8	7.7
COc1ccc(S(=O)(=O)Cc2ccc(C(=O)NC3CC3)o2)cc1	-0.3	13.2*	-1.8	-1.0	-0.1	-0.5
C/C(=N\NC(=O)c1c[nH]c2ccccc12)c1ccco1	5.3	0.4	0.2	5.9*	2.0	4.4
Fc1ccccc1COc1ccc2ccccc2c1CNc1nn[nH]n1	-0.8	-0.7	-1.5	-0.1	-0.2	1.8
SMILES	SMARCA2 act	DAX1 inh-1	ssDAF12 agonist	hcDAF12 agonist	DAX1 inh-2	hgDAF-12 ag
O=C(/C=C/[C@H]1O[C@@H](n2cnc3c(NC(=O)c4ccccc4)ncnc32)[C@H](O)[C@@H]1O)NC1CCCCC1	-2.9	x	-0.5	-1.0	1.1	-0.1
Brc1ccc(OCc2nc3ccccc3[nH]2)cc1	4.5	3.6	-0.1	6.0*	1.9	12.4*
COC(=O)N=Nc1c(O)[nH]c2ccc(Br)cc12	-3.2	1.4	-0.4	2.5	1.5	8.4
C[C@@H]1CN([C@H](C)CO)C(=O)c2cc(NC(=O)Cc3cn(C)c4ccccc34)ccc2O[C@H]1CN(C)C(=O)Nc1ccc2c(c1)OCO2	-1.1	-0.4	-0.6	6.2*	0.3	3.0
O=C(CN1C(=O)NC2(CCCC2)C1=O)N1CCc2ccccc2C1	0.8	2.2	-0.1	1.1	-0.6	0.0
COc1cccc(-c2nn(C)c3sc(C(=O)NCc4ccco4)cc23)c1	7.7	-0.1	-1.3	0.2	-1.5	1.7
CC(=O)Nc1ccccc1P(=O)(c1ccccc1)c1ccccc1OC(C)=O (stereo not drawn)	-3.5	4.5*	0.1	-1.1	-0.4	-0.6
CCOc1ccc2nc(-c3ccccc3)[nH]c2c1	3.1	-2.3	-0.1	5.2	-0.4	11.6*
FCCCOc1ccc(-c2ccnc3ncnn23)cc1	-2.2	5.2*	-1.2	-0.8	-0.5	-1.4
CS(=O)(=O)N1N=C(c2ccc(Br)cc2)CC1c1ccc2c(c1)OCO2 (stereo not drawn)	x	2.3	x	x	x	x
COc1ccc(OCC(=O)Nc2ccc(Cl)cc2)cc1	5.0	1.1	-0.9	1.7	-0.8	2.1
COc1ccc(C2C(C(C)=O)=C(O)C(=O)N2c2ccc(C)cc2)cc1 (stereo not drawn)	2.5	4.5*	-0.4	-0.1	0.8	4.0
CCN(CC)C(=O)Cn1cnc2sc(C(=O)N3CCN(c4ccc(F)cc4)CC3)c(C)c2c1=O	-0.1	0.4	-1.1	-1.9	-0.4	-1.0
CCCSc1nnc(CSc2ncccn2)n1C	0.8	-0.1	-1.1	5.9*	0.1	6.7
O=C(NCCc1ccccc1)c1ccc(S(=O)(=O)N2CCCCC2)cc1	-1.9	0.9	-1.6	-2.1	-0.1	0.2
CCOc1ccc(OCCN2C(=O)c3ccccc3C2=O)cc1	-2.1	1.0	-0.7	-2.4	-0.3	-1.9
CC1CN(S(=O)(=O)c2ccc(C(=O)Nc3ccc(S(=O)(=O)Nc4nccs4)cc3)cc2)CC(C)O1 (stereo not drawn)	1.4	3.1	-0.6	1.5	1.8	-1.8
O=C(CCc1ccccc1)NC(=S)Nc1cccc(C(=O)O)c1	5.7	0.4	0.0	2.1	4.0*	8.7
